Inconclusive results are not listed. The source made the active and inactive calls. Calls follow the shape of the dose curve; as a rule, active = well fitted inhibition curve with a large enough effect; inconclusive = small, poorly fitted or top-dose-only effect, or effect the other way; inactive = no such curve, though single readings can be large or run the other way.
test: Confirmatory Assay for General miRNAs Modulators and/or Inhibitors/Activators of miR-21; settings: HeLa miR-21 FLuc reporter, luminescence, 48 h; series mostly up to 38.3 µM
Description: MLSCN Grant: 1 R21 NS059478-01 Assay Provider: Qihong Huang, The Wistar Institute NCGC Assay Overview: MicroRNAs (miRNAs) are endogenously encoded small (~20-25 nucleotides), nonprotein-coding RNAs that are involved in post-transcriptional repression of target messenger RNAs (mRNAs) (Le and Hannon, 2004). Estimated to be involved in the regulation of 30% of all protein-coding mRNAs (Filipowicz et al., 2008), miRNAs play a significant role in many biological processes including cellular differentiation and tissue development (Ghildiyal and Zamore, 2009).
NCGC Assay Protocol Summary: Reagents: HeLa cells stably expressing firefly luciferase (FLuc) under the control of a CMV promoter (upstream) and a miR-21 binding sequence directly downstream of the gene. These cells endogenously express miR-21. Control compounds used were compound C3 (provided by collaborator), N6-phenyladenosine (MP Biomedicals, 0215379625), and DMSO. Assay Summary: 6uL of HeLa miR-21-FLuc cells in assay buffer (DMEM, Invitrogen #21063-029; 10% FBS, HyClone #SH30071.03) were dispensed at 2000cells/well (3.3 x 10^5 cells/mL) into Greiner solid-white TC-treated 1536-well plates using a Multidrop Combi (Thermo Fisher Scientific). Plates were incubated for one hour at 37 degree Celsius, 95% humidity, 5% CO2. These assay plates were then treated with 23nL of compound or DMSO using a Kalypsys pin tool, which allows for delivery of a 24-point titration of each compound to the assay plate, with a final compound concentration ranging from approximately 40uM to 5pM. Assay plates were then incubated for 48 hours. After incubation, plates were allowed to come to RT for one hour prior to delivery of 3uL of 3X luciferase detection reagent. After a 15 minute incubation to allow for cell lysis, luciferase activity was measured using a ViewLux CCD imager (PerkinElmer), with an average exposure time of 2-12 seconds. Keywords: NIH Roadmap, MLPCN, MLSMR, qHTS, miR-21, microRNA, firefly luciferase, FLuc.

| Compound | Potency |
| --- | --- |
| Nc1c(-c2nc(-c3ccccc3Cl)no2)nnn1-c1ccccc1F | 0.798 µM (active) |
| CN(C)c1ccc(CNc2nc(-c3ccco3)nn2S(C)(=O)=O)cc1 | 6.34 µM (active) |
| CSc1nsc(SCC(=O)Nc2ccc(F)cc2F)n1 | 7.98 µM (active) |
| COc1ccc(CNc2n[nH]c(-c3ccco3)n2)cc1OC | inactive |
| O=C(Nc1nnc(S(=O)(=O)N2CCCC2)s1)c1ccc(F)cc1 | inactive |
| COc1ccc(OCC(=O)Nc2cc(-c3nc4ccccc4s3)ccc2C)cc1 | 4 µM (active) |
| Cc1ccccc1OCCn1cnc2c(N)ncnc21 | inactive |
| Cc1c(-c2nsc(NC(=O)c3cccs3)n2)nnn1-c1ccc(F)cc1 | 0.565 µM (active) |
| Nc1c(C(=O)Nc2ccccc2Br)sc2nc(-c3cccs3)ccc12 | inactive |
| O=C(CSc1nnc(-c2ccncc2)o1)Nc1nncs1 | inactive |
| Cc1cc(C)cc(NC(=O)CSc2nnc(-c3ccccc3C)o2)c1 | 5.65 µM (active) |
| CC(C)(C)C1CCc2nc(NC(=O)Cc3cn4ccsc4n3)sc2C1 (configuration not stated) | 11.3 µM (active) |
| CCc1nonc1NC(=O)c1oc2ccccc2c1C | 7.98 µM (active) |
| COc1cccc(NC(=O)CSc2nnc(-c3cccs3)o2)c1 | 6.34 µM (active) |
| CCc1ccc2oc(C(=O)Nc3nonc3CC)c(C)c2c1 | 7.11 µM (active) |
| Nc1c(-c2nc(-c3ccncc3)no2)nnn1CC(=O)Nc1ccccc1 | inactive |

| Compound | Potency |
| --- | --- |
| COc1ccc(NC(=O)c2ncn(-c3ccccc3)n2)cc1Cl | 12.6 µM (active) |
| CN(C(=O)CSc1nnc(-c2ccccc2F)o1)C1CCCCC1 | 14.2 µM (active) |
| COc1ccc(C(=O)Nc2nnc(C(C)C)s2)cc1OC | 17.9 µM (active) |
| CCc1cccc(-n2nnc(-c3nsc(NC(=O)c4cccs4)n3)c2C)c1 | 10 µM (active) |
| NC(=O)c1ccccc1NC(=O)c1ccc(-c2ccc(Br)cc2)o1 | 2.83 µM (active) |
| Cc1ccc(NC(=O)Cn2nnc(-c3nc(-c4ccc(Cl)cc4)no3)c2N)cc1C | inactive |
| CCc1ccc(-n2nnc(-c3nc(-c4cccs4)no3)c2N)cc1 | 3.18 µM (active) |
| CS(=O)(=O)n1nc(-c2ccc(Cl)cc2)nc1SCc1ccccc1 | 5.04 µM (active) |
| COc1ccc(OCC(=O)Nc2ccc(-c3nc4cc(Cl)ccc4o3)cc2)cc1 | 0.503 µM (active) |
| Cc1ccc(-c2nc(NCc3ccco3)n(S(C)(=O)=O)n2)cc1 | 7.98 µM (active) |
| Cc1cccc(-c2nnc(SCC(=O)Nc3ccc(C)c(C)c3)o2)c1 | 3.18 µM (active) |
| Cc1cc(C)c2c(N)c(C(=O)Nc3ccccc3F)sc2n1 | 1.42 µM (active) |
| Cc1ccccc1Nc1nc(N)nc(CN(C)c2ccccc2)n1 | 11.3 µM (active) |
| Cc1ccc(-c2nsc(SCC(=O)Nc3ccc4c(c3)OCO4)n2)cc1 | 17.9 µM (active) |
| COc1cc(-c2nc3cnccn3c2Nc2ccc(C(C)C)cc2)ccc1O | 2.83 µM (active) |
| COc1ccccc1NC(=O)C/C(C)=N/NC(=O)c1ccccn1 | inactive |

From PubChem BioAssay AID2508 (National Center for Advancing Translational Sciences (NCATS), 2010)
